Out of some 1,400 compounds screened, about 980 (70%) were called active. Inconclusive results (about 16%) are left out. Calls follow the shape of the full dose curve. The set was probably picked from earlier hits. Only a sample is shown.
assay: Natriuretic polypeptide receptor (hNpr1) antagonism - Counterscreen GloSensor control cell line; settings: HEK293 GloSensor cGMP, SNP-stimulated, luminescence; series mostly up to 57.6 µM; activity change, negative = inhibition: at the top concentration; also: nearly all actives have a fitted effect of over 70% in size
Description: cGMP production was measured using a circular permutated firefly luciferase (FLuc) enzyme functionally linked to the cGMP binding domain of human phosphodiesterase 5 (GloSensor technology pGS-40F, (Fan, F. et al. 2008). The cGMP-sensor was expressed in human embryonic kidney 293 (HEK-293) cells and FLuc activity was measured after stimulation with the NO-donor sodium nitroprusside (SNP). SNP activates the endogenously expressed soluble guanylyl cyclase (GC) producing cGMP which then binds to the GloSensor resulting in FLuc activation, the enzymatic activity of which can be measured as bioluminescence with addition of luciferin substrate. F. Fan, B. F. Binkowski, B. L. Butler, P. F. Stecha, M. K. Lewis, K. V. Wood, Novel genetically encoded biosensors using firefly luciferase. ACS Chem Biol 3, 346-351 (2008).
PROTOCOL TABLE (as described by Inglese J, Shamu CE and Guy RK. 2007) SEQUENCE No. (e.g., 1, 2, 3, etc.); PARAMETER (e.g., Cells, Incubation, Reagent, etc.); VALUE and DESCRIPTION. 1. Cells. Seed 1500 HEK293 cGMP-sensor cells per well in 4uL into Greiner 1536-well white/solid bottom high base, TC plates. 2. Incubation. Incubate plated cells at 37C in 5% CO2, 95% RH overnight. 3. Reagent. Add 1uL per well GloSensor reagent from Promega (2% final concentration) or CO2 independent media vehicle control to respective columns of Greiner 1536-well plates. 4. Incubation. Incubate plated cells at room temperature for 2 h, protect from light. 5. Compounds. Library compounds and DMSO vehicle control added at 23nL per well, transferred by Pin Tool. 6. Incubation. Incubate plated cells for 30 min. at room temperature, protect from light. 7. Detector. GloSensor baseline pre-read luminescence measured using CCD-based camera (Viewlux). 8. Compound. Add 1uL of sodium nitroprusside (SNP) to 50 uM final concentration to stimulate soluble guanylyl cyclase (GC) or CO2 independent media as vehicle control. 9. Incubation. Incubate treated cells at room temperature for 20 min., protect from light. 10. Detector. GloSensor post-SNP luminescence measured using CCD-based camera (Viewlux). NOTES (numbers refer to Sequence numbers above; values are from representative experiments) 1. HEK293 cells expressing GIP/pGS-40F were grown to 85-95% confluence (48-72 h) in T175 culture flasks (CO2 independent media supplemented with 10% FBS, 1% Pen/Strep antibiotics, and 1 ug/mL puromycin). Trypsinize and harvest cells from T175 culture flasks and filter through 40 um cell strainer. Cells counted with Invitrogen Countess (30,000,000 - 50,000,000 cells/flask). Cells diluted to a final concentration of 375 cells/uL in CO2 independent media and a Millipore multidrop used to dispense 1500 cells per well (4uL/well) into 13 1536-well Greiner White/Solid bottom, high base tissue-culture treated (TC) plates and one Aurora 1536-well Black/Clear bottom, low base, TC plate (for visual inspection of cell health throughout the duration of the assay). 2. Cells incubated for 24 h. at 37C in 95% RH incubator with metal lid having gas-exchange holes. 3. Prepare GloSensor Reagent (Promega): Reconstitute GloSensor luciferase substrate by adding 8.2mL Hepes buffer to 250mg substrate, mix well, protect from light and stored at -80C. Prepare a fresh 12% GloSensor solution in CO2 independent supplemented plating media (see above). Mix well and store at ambient temperature, protected from light. 1uL 12% GloSensor Luciferase Reagent added (2% final concentration) to respective columns of 13 x 1536-well Greiner plate with BioRaptr, 1uL CO2 independent plating media added to respective columns as vehicle control with BioRaptr. 4. Cells incubated for 2 h. at ambient temperature, protected from light with metal lid having gas-exchange holes. 5. 23nL of library compounds or DMSO vehicle control transferred to 13 Greiner white/solid bottom high base, TC plates in 11 interplate 1:3 titrations (see Yasgar, A. et al. 2008) with Pintool. 6. […]
% is scaled to controls: 0 for no effect and ±100 for the full control effect; potency is read from the fitted curve at half-maximal effect.

| Structure (SMILES) | Potency | activity change, negative = inhibition |
| --- | --- | --- |
| COc1cc2c(cc1OCc1ccncc1)NC(=O)C21CCN(c2ncc(F)cn2)CC1 | 44.4 µM (active) | – |
| COc1cc2c(cc1Oc1cccc(N(C)C)c1)NC(=O)C21CCN(c2cnccn2)CC1 | 21.7 µM (active) | – |
| COc1cc2c(cc1Oc1cccc(N(C)C)c1)NC(=O)C21CCN(Cc2ccccn2)CC1 | 19.3 µM (active) | – |
| CCC(CC)c1cc([C@H]2CN3CC[C@H]2C[C@@H]3CNS(=O)(=O)Cc2ccccc2)nc(-c2ccncc2)n1 | – | 2.91% (inactive) |
| COc1cc2c(cc1Oc1cccc(N(C)C)c1)NC(=O)C21CCN(CCC(C)C)CC1 | 31.4 µM (active) | – |
| CCC(CC)c1cc([C@H]2CN3CC[C@H]2C[C@@H]3CNS(=O)(=O)c2ccccc2C#N)nc(-c2ccncc2)n1 | – | -6.91% (inactive) |
| CCC(CC)c1cc([C@H]2CN3CC[C@H]2C[C@@H]3CNC(=O)NCc2ccccc2)nc(-c2ccncc2)n1 | – | -5.58% (inactive) |
